Laboratory results as given in PubChem BioAssay AID1851 (National Center for Advancing Translational Sciences (NCATS), 2009).
In all, about 16,000 compounds went through this assay and about 5,800 (36%) were called active. Inconclusive results (about 23%) are left out. Some of the results follow. Values without a mark were called inactive. Calls follow the shape of the dose curve; as a rule, active = well fitted curve in the direction sought with a large enough effect; inconclusive = small, poorly fitted or top-dose-only effect, or effect the other way; inactive = no such curve, though single readings can be large or run the other way.

molecular target: Cytochrome P450 2C19 (Homo sapiens) (UniProt P33261); assay: Cytochrome panel assay with activity outcomes; conditions: recombinant CYP, pro-luciferin dealkylation, luminescence, p450-cyp2c19; series mostly up to 57.1 µM; activity, negative = inhibition: at the top concentration
% is scaled to controls: 0 for no effect and ±100 for the full control effect.

Sequence of Cytochrome P450 2C19 (Homo sapiens) (P33261 whole entry, looked up): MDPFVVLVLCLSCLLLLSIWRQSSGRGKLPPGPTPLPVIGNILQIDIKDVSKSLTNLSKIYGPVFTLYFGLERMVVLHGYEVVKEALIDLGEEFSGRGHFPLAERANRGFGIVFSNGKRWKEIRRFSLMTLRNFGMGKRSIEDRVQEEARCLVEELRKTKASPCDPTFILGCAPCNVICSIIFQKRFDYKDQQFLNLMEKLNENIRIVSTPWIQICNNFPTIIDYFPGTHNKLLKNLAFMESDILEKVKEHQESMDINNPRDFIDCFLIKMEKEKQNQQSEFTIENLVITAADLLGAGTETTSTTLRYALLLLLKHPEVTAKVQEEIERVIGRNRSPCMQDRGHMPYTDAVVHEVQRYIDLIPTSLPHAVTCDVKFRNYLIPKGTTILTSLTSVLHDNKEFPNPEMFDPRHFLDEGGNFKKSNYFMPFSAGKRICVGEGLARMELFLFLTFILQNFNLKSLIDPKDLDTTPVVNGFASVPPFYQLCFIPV

SMILES	activity, negative = inhibition	AC50
Cc1cccc(OCCn2c(-c3ccco3)nc3ccccc32)c1	–	1.58 µM (active)
Cn1cccc1C(=O)N1CCC2(CCN(C(=O)Nc3cccc(F)c3)CC2)CC1	-21.4%	–
COc1cccc(NC(=S)NNC(=O)C(C)n2nc(C)c([N+](=O)[O-])c2C)c1 (stereo not given)	–	7.94 µM (active)
CCN(CC)CC[n+]1ccc2c(C)c3[nH]c4ccc(O)cc4c3c(C)c2c1	42.4% [at 11.4 µM]	–
COc1ccc(NS(=O)(=O)c2cc(-c3nnnn3C)ccc2OC)cc1	–	14.1 µM (active)
Cc1nc2cnc(Oc3ccccc3)nc2n(C)c1=O	-44.4%	–
NC(N)=NC(=O)c1nc(Cl)c(N)nc1N	-14.1%	–
NC[C@H](O)C1CCCCCCC1	7.64%	–
COc1ccc(C(=O)N2CCC[C@@]3(CCN(Cc4ccc(C#N)cc4)C3)C2)cc1	-8.34%	–
CN(C)Cc1cc(Cl)c(O)c(CN(C)C)c1	2.46% [at 11.4 µM]	–
O=C(Nc1ccccc1)N1CCC2(CC1)CCN(C(=O)c1cnccn1)CC2	-4.33%	–
O=C(NNC(=O)c1ccccc1O)c1ccc(Cl)cc1	-20.8%	–
N#Cc1cccc(-c2nc(N3CCNCC3)c3ccccc3n2)c1	-10%	–
NC(=O)c1ccc[n+](CC(=O)OCCC23CC4CC(CC(C4)C2)C3)c1	-28.6%	–
CCOC(=O)c1c(NC(C)=O)sc2c(OC)cccc12	-21.9%	–
CC(C)CCOc1ccc(NC(=O)C2OC3OC(C)(C)OC3C3OC(C)(C)OC23)cc1 (stereo not given)	-23%	–
O=C(Nc1ccc(-c2nc3ccccc3o2)cc1)c1ccc(N2CCOCC2)c([N+](=O)[O-])c1	–	5.01 µM (active)
c1ccc(CNc2ccnc(-c3ccc4c(c3)OCO4)n2)cc1	–	2 µM (active)
CCCC[C@@H]1CN2[C@H](c3ccc(Br)cc3)[C@H](C)CC[C@H]2C(=O)O1	–	3.98 µM (active)
O=c1c(-c2ccccc2)nc2cnc(N3CCOCC3)nc2n1CCc1ccccc1	-30.7%	–
Cc1ccc(C(=O)COC(=O)CNC(=O)Cc2ccccc2)cc1[N+](=O)[O-]	-20.8%	–
O=C(NCc1ccc(Cl)cc1)c1ccc(Cl)cc1[N+](=O)[O-]	–	1.26 µM (active)
C#C[C@H](N)CCC(=O)O	75.3%	–

SMILES	activity, negative = inhibition	AC50
O=C(NCc1cccnc1)c1sc2cc(Cl)ccc2c1Cl	–	2 µM (active)
Cc1ccccc1-c1cc(NCCN2CCOCC2)ncn1	-8.59%	–
COc1cc(/C=C/C(=O)O)cc(S(=O)(=O)NCCCO)c1OC	5.71%	–
C[N+](C)(N)Cc1csc(-c2ccc(Cl)cc2)n1	8.52% [at 11.4 µM]	–
C[C@H](NC(=O)c1ccc(Cl)c(Cl)c1)c1ccc(-c2ccccc2)cc1	–	1.26 µM (active)
CCC(=O)Nc1cc(-c2nn(C)c(=O)c3ccccc23)ccc1N1CCCCC1	–	15.8 µM (active)
C=CCSc1nc(NC)c2sccc2n1	–	14.1 µM (active)
C#CCCCO/N=C1/C[C@@H](O)[C@@H](O)[C@@H]2[C@@H]3C(=O)N(C[C@@H]4CCCO4)C(=O)[C@H]3CC[C@@H]12	1.94% [at 11.4 µM]	–
Cc1nnc(NS(=O)(=O)c2ccc(N)cc2)s1	23.1% [at 25.6 µM]	–
O=C(c1cccc(F)c1)N1CCC2(CC1)CN(c1cccc(-c3ccccc3)c1)C2	1.93%	–
CC(C)CO/N=C1/C[C@@H](O)[C@@H](O)[C@@H]2[C@@H]3C(=O)N(Cc4ccc5c(c4)OCO5)C(=O)[C@H]3CC[C@H]12	–	3.98 µM (active)
Cc1nn(C(C)C(=O)Nc2ccc(Cl)cn2)c(C)c1[N+](=O)[O-] (stereo not given)	–	3.16 µM (active)
Cc1ccc(S(=O)(=O)N(CC(=O)NCCC2=CCCCC2)Cc2ccccc2F)cc1	–	4.47 µM (active)
COc1ccc(C(=O)N2CCCCC2)cc1S(=O)(=O)Nc1ccccc1	-27.1%	–
CN(Cc1cc2ccccc2[nH]c1=O)S(C)(=O)=O	-24.3%	–
CCOC(=O)COc1c(OC)cc(Cl)cc1C1Nc2ccccc2C(=O)N1c1ccc(F)cc1 (stereo not given)	–	0.501 µM (active)
COc1ccc(NC(=S)N(CCc2nc3cc(C)c(C)cc3[nH]2)Cc2cccnc2)cc1	–	14.1 µM (active)
OC[C@@H]1O[C@@H](n2cnc3cncnc32)[C@@H](O)[C@H]1O	-17.6%	–
Cc1ccc2cc3cc(C(=O)N4CCCCC4C)oc3nc2c1 (stereo not given)	–	14.1 µM (active)
Cc1ccc(-n2c(-c3ccccc3)cc(=O)nc2C)cc1	-21.5%	–
COCC(=O)N1CCC2(CCCN(c3ncccn3)C2)CC1	-0.728%	–
COc1cc(NC(=S)Nc2ccc(S(=O)(=O)N3CCOCC3)cc2)cc(OC)c1OC	–	10 µM (active)
